High-throughput results as filed in PubChem.
JMJD2A Tudor inh – JMJD2A Tudor domain (human) inhibition. O75164. AlphaScreen JMJD2A-Tudor / H3K4me3 peptide binding. Potency, µM (top dose mostly 114 µM), for the others: top-dose activity change, negative = inhibition, usual class: inhibitors. hit rate 4.4% among 390,000. AID 504339; also: % is scaled to controls: 0 for no effect and ±100 for the full control effect; nearly all actives have a fitted effect of over 50% in size
HP1b chromo inh – inhibitors of HP1-beta chromodomain binding to methylated histone tails; Potency, µM (series often up to 114 µM), without a hit: top-dose activity change, negative = inhibition, usual class: inhibitors; hit rate 0.56% among 390,000; P83916; AID 540317; AlphaScreen HP1-beta / biotin-H3K9me3 peptide binding; also: nearly all actives have a fitted effect of over 70% in size
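HP1-beta protein (50 nM final) preincubated 30 min at room temperature with biotinylated H3(1-18)K9me3 peptide (50 nM) in PBS pH 7.4, 0.01% Tween-20, then compound added for 30 min. AlphaScreen streptavidin donor/nickel chelate acceptor beads (10 ug/mL final), 30 min dark, luminescence read.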
G9a inh – G9a (human) methyltransferase inhibition. Q96KQ7. G9a H3K9 monomethylation, AlphaScreen, 2 h. Potency, µM (series often up to 102 µM), inactives show at the top dose activity, negative = inhibition, actives largely listed as inhibitors. hit rate 8.8% among 350,000; also: % is scaled to controls: 0 for no effect and ±100 for the full control effect; nearly all actives have a fitted effect of over 75% in size
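Compounds were preincubated with 20 nM G9a for 15 min, after which biotinylated H3K9 peptide (500 nM) and SAM (20 uM) started a 2 h room-temperature reaction. Monomethylated product was quantified by antibody-based AlphaScreen chemiluminescence.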
GLS inh – inhibitors of human glutaminase (GLS); O94925; GLS enzymatic activity, qHTS titration; Potency, µM (top dose mostly 45.5 µM), for the others: at the top dose activity change, negative = inhibition, most hits filed as inhibitors; hit rate 0.21% among 410,000; also: % is scaled to controls: 0 for no effect and ±100 for the full control effect
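Enzyme dispensed in phosphate buffer (45 mM, pH 8.2, 0.02% Tween-20), compounds pinned in, then 1 mM L-glutamine solution and the glutamate oxidase–HRP–Amplex Red mix added; fluorescence read immediately and again after 30 min at room temperature.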
BAZ2B inh – blocks human BAZ2B; hit rate 4.4% among 360,000; AID 504333; Potency, µM (titrated, usually from 114 µM), inactives show at the top dose activity change, negative = inhibition, actives largely listed as inhibitors; AlphaScreen BAZ2B-H3K14Ac peptide displacement; Q9UIF8; also: % is scaled to controls: 0 for no effect and ±100 for the full control effect; nearly all actives have a fitted effect of over 60% in size
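In this displacement format the biotinylated H3(5-23) peptide acetylated at Lys14 serves as ligand at 50 nM, with BAZ2B at 50 nM in PBS pH 7.4 containing 0.01% Tween-20. Donor and acceptor beads are 10 ug/mL final.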
The depositor's hits bear a star; ? = inconclusive; · = not tested or not shown; ! = repeats disagree; [ ] = dose if it differs, or a comment. Hits are enriched below; roughly 10% of the tested compounds scored in any of these assays. Calls follow the shape of the dose curve; as a rule, active = well fitted curve in the direction sought with a large enough effect; inconclusive = small, poorly fitted or top-dose-only effect, or another doubt; inactive = no such curve, though single readings can be large; an effect the other way counts as inactive or inconclusive. Potency is read from the fitted curve at half-maximal effect.

SMILES | JMJD2A Tudor inh | HP1b chromo inh | G9a inh | GLS inh | BAZ2B inh
COC(=O)C(CCSC)NC(=O)c1cc2c(n(-c3ccc(C)cc3)c1=O)CCCC2=O (centres undefined) | -9% | 27%[57 µM] | 0.56µM* | -1% | 50µM*
CC(Oc1cc(F)ccc1[N+](=O)[O-])C(=O)N(C)CC(=O)Nc1ccccc1C(F)(F)F (centres undefined) | 0% | -7% | 12% | 5% | -2%
Cc1cc(O)c(N=Cc2cc3c(cc2[N+](=O)[O-])OCO3)cc1C | 3.5µM* | -39% | · | ? | ·
N#Cc1ccc(NC(=O)c2ccc3c(c2)nnn3C2CCCC2)cc1 | -4% | 42% | -6%[59 µM] | -1% | 4%
O=C(Nc1nc(-c2ccccn2)cs1)c1cc2ccccc2o1 | 25µM* | 31% | -36% | 8% | 22µM*
Cc1ccc(Nc2nc(C(=O)NCCCN3CCOCC3)cs2)cc1 | ? | 12% | 89µM* | 12% | 9%
Cc1c(C)c2ccc(OCC(=O)N[C@@H](Cc3ccccc3)C(=O)O)cc2oc1=O | -10% | 69% | -8%[12.7 µM] | 16µM* | -16%
CCCCCCCCCCCCC/C=C/[C@@H](O)[C@H](CO)NC(C)=O | · | · | 25%[59 µM] | · | ·
COCCNCC(=O)Nc1ccc(OC(F)(F)F)cc1 | 0.79µM* | ? | 22µM* | 6% | 50µM*
O=C(CSc1ccc(-c2ccco2)nn1)NCc1ccc(Cl)cc1 | -16% | 25% | ? | 7% | -3%
COc1ccc(CNCc2ccc(C(F)(F)F)cc2)cc1OC | 89µM* | -6% | 79µM* | -11% | -17%
CCOC(=O)C1CCN(C(=O)Cn2nc(CC)n3c(cc4occc43)c2=O)CC1 | -5% | 25% | 9%[59 µM] | -3% | -13%
CCOc1ccc(-c2nc(Cn3c(=O)cc(-c4ccccc4)c4c(C)nn(C)c43)c(C)o2)cc1 | -11% | 11% | -2%[59 µM] | -3% | -1%
CC(=O)Nc1ccc(S(=O)(=O)NNC2=NS(=O)(=O)c3ccccc32)cc1 | -34% | 50% | -45% | 7% | 71µM*
O=C(O)CN1C(=O)SC(Nc2ccc(C(=O)O)cc2)C1=O (centres undefined) | -4% | 35% | ? | -1% | ?
Cc1ccccc1N(CC(=O)N/N=C/c1cc(C)n(-c2ccccc2C)c1C)S(C)(=O)=O | ? | -3% | 10µM* | 4% | ?
COc1ccc(CN2C(=O)c3cccnc3C2Nc2cc(Cl)ccc2OC)cc1 (centres undefined) | 20µM* | -23% | ? | 22% | 25µM*
CC(=O)c1cccc(-c2ccnc3c2CC(C(=O)Nc2ccc(C(C)C)cc2)O3)c1 (centres undefined) | · | · | · | 5% | ·
Cc1ccccc1NC1=C/C(=N\S(=O)(=O)c2ccc(C(=O)O)cc2)c2ccccc2C1=O | 40µM* | 45µM* | 32µM* | 3% | 13µM*
c1ccc(-c2cn3nc4c(nc3n2)CCCC4)cc1 | 17% | 67% | 50µM* | -3% | 6%
CCn1nnnc1SCC(=O)N1CCN(c2ccccc2)CC1 | -10% | 14% | ? | 25% | -37%
O=C(O)CCc1ccc(-c2ccc(Br)cc2)n1-c1ccc(O)cc1 | ? | ? | 45µM* | 39% | 40µM*
COc1cc(/C=N/Nc2ccccc2)ccc1OC(=O)c1cccs1 | -13% | 23% | 28µM* | 13% | 16%
COc1ccc(N2CCN(CCCNC(=O)C3CCCN(S(=O)(=O)c4cnc[nH]4)C3)CC2)cc1 (centres undefined) | ? | 38% | 50µM* | 28% | 6%
CCOC(=O)N1CCN(CCC(=O)c2ccc(Cl)cc2)CC1 | -14% | 18% | ? | 7% | 22%
SMILES | JMJD2A Tudor inh | HP1b chromo inh | G9a inh | GLS inh | BAZ2B inh
N#CCCN(Cc1ccccc1)C(=O)c1nccnc1C(=O)O | ? | 50% | 35µM* | -2% | ?
O=C(O)CSc1cccc2cccnc12 | 8% | 9% | 14µM*! | -2% | ?
O=C(O)C1Cc2[nH]cnc2C(c2cccc([N+](=O)[O-])c2)N1 (centres undefined) | -12% | 40% | 10% | -10% | ?
Cc1ccc(C)c(S(=O)(=O)N2CCN(C(=O)CCC(=O)c3cc(C)sc3C)CC2)c1 | -14% | 5% | -28% | 3% | 0%
O=C(/C=C/c1ccc(O)c(O)c1)c1ccc(S(=O)(=O)N2CCCCCC2)cc1 | ? | 40µM* | 5µM* | -23% | 35µM*
COc1cc(CN2CCN(c3cccc(C)c3C)CC2)cc(Br)c1O | 2µM* | ? | ? | 20% | ?
C[C@@H]1[C@H](O)C[C@@]23COC(=O)C2=CCCC3[C@@]1(C)CCC1COC(=O)C1 (some centres undefined) | -15% | 27% | 0%[12.7 µM] | 8% | 8%
C=Cc1ccc(Cn2c(C)c(C(=O)NCCC#N)sc2=O)cc1 | · | · | · | 0% | ·
CC1(c2ccccc2)NC(=O)N(NC(=O)COC(=O)c2cc(Br)ccc2O)C1=O (centres undefined) | -3% | 39% | -37% | -13% | 8%
COc1ccc([N+](=O)[O-])cc1NC(=S)NC(NC(C)=O)C(Cl)(Cl)Cl (centres undefined) | -12% | -1% | 40µM* | 18% | -11%
O=c1[nH]cnc2c1sc(=S)n2-c1ccccc1 | 89µM* | -36% | 2.2µM* | -18% | 6%
Cc1ccnc(SC2CC(=O)N(c3ccc([N+](=O)[O-])cc3)C2=O)n1 (centres undefined) | -5% | 52% | 35µM* | -8% | -24%
COc1ccccc1CNc1nc(-c2ccco2)nn1S(=O)(=O)c1ccc(C)cc1 | -4% | 36% | ? | -14% | -21%
CCC(=O)Nc1ccc(S(=O)(=O)NCc2ccco2)cc1 | -12% | 20% | 45µM* | 4% | -22%
CCn1c(C)c(C)c2cc(C(=O)NC3CCCCCC3)ccc21 | ? | -19%[57 µM] | -6% | 7% | 35µM*
Cc1conc1NC(c1cccs1)c1ccc2cccnc2c1O (centres undefined) | · | · | 28%[2.33 µM] | · | 25µM*
Cc1cccc(S(=O)(=O)N/N=c2\sc3ccccc3n2C)c1 | -6% | 29% | ? | -8% | 5%
O=C1CC[C@@H]2C[C@@]3(C[C@@H]4CCN1[C@H]24)Nc1cc([N+](=O)[O-])ccc1NC3=NCc1ccccc1 | ? | 8% | · | 13% | ·
CCOC(=O)[C@]12CCC=C1N(Cc1ccc3c(c1)OCO3)C(=O)[C@H](CC(=O)N1CCN(C(=O)c3ccco3)CC1)C2 | · | · | · | 18% | ·
CCCCNC(=S)NC(=O)c1ccc([N+](=O)[O-])cc1 | ? | -30% | · | 12% | 50µM*
CCOC(=O)C1CCCN(C(=O)c2ccc(NC(=O)c3nsc4ccccc34)cc2)C1 (centres undefined) | -21% | 18%[57 µM] | -35%[59 µM] | 0% | -4%
